Assay results as given in PubChem BioAssay AID1030 (National Center for Advancing Translational Sciences (NCATS), 2008).
About 16,000 (7.3%) of roughly 220,000 compounds were called active. Another 25% or so got no clear call; they are omitted. This excerpt belongs to a sample that is enriched for actives. A number with no mark means an inactive call. Calls follow the shape of the dose curve; as a rule, active = well fitted inhibition curve with a large enough effect (not every such curve was filed as active); inconclusive = small, poorly fitted or top-dose-only effect, or another doubt; inactive = no such curve, though single readings can be large or run the other way.

Target: Aldehyde dehydrogenase 1A1 (Homo sapiens) (UniProt P00352)
Sequence (P00352 whole entry, looked up): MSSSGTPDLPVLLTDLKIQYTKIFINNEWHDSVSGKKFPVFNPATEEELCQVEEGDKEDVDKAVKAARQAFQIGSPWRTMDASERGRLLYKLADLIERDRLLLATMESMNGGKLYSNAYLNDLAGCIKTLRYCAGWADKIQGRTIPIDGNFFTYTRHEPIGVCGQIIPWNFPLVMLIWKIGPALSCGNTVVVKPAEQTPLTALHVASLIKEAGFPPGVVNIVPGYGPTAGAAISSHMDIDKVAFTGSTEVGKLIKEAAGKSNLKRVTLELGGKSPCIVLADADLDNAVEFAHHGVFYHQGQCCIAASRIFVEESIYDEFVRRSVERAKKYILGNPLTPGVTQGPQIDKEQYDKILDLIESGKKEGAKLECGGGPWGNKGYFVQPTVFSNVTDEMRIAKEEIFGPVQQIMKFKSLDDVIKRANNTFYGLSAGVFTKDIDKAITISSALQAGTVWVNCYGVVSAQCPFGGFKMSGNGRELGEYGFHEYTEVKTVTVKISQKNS
Experiment: qHTS Assay for Inhibitors of Aldehyde Dehydrogenase 1 (ALDH1A1);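 as to activity, negative = inhibition: plate controls were no enzyme wells and a reference inhibitor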
Conditions: Purified ALDH1A1, NADH fluorescence, propionaldehyde substrate; series mostly up to 75.3 µM; activity, negative = inhibition: at the top concentration
Potency is read from the fitted curve at half-maximal effect.

| SMILES | activity, negative = inhibition | Potency |
| --- | --- | --- |
| N#Cc1c(C(F)(F)F)cc(-c2ccc(Cl)cc2)nc1SCC(=O)O | 16% | – |
| CCCCC/C=C\C[C@H](O)/C=C/C=C/C=C/[C@@H](O)CCCC(=O)O | 2% | – |
| CC1=C(C)CC2C(=O)N(c3cccc4ccccc34)C(=O)C2C1 (stereo not given) | – | 12.6 µM (active) |
| Fc1cc(F)c2nc(N3CCOCC3)sc2c1 | 7.48% | – |
| Cc1cccc(N2C(=O)SC(N(CC(=O)O)c3cccc(C)c3)C2=O)c1 (stereo not given) | – | 14.1 µM (active) |
| O=C(CCS(=O)(=O)Cc1ccccc1)Nc1ccc2c(c1)OCCO2 | -10.7% | – |
| COC(=O)c1cc(C(=O)CSc2nc(C)cc(C)n2)ccc1O | -7.96% | – |
| Cc1cccc(NC(=S)N2CCCC(c3nc4ccccc4[nH]3)C2)c1 (stereo not given) | -4.99% | – |
| O=c1[nH]c(CN2CCOCC2)nc2scc(-c3ccccc3)c12 | -2.99% | – |
| O=C(Nc1cccc([N+](=O)[O-])c1)Nc1ccc(Cl)cn1 | 11.7% | – |
| Cn1c2c(c(=O)n(C)c1=O)[C@@H]1c3c(ccc4ccccc34)OC[C@@H]1CO2 | 26.5% | – |
| O=C(O)c1ccc(/C=N/NC(=S)NCc2ccccc2)cc1 | 1.46% | – |
| CCCCC/C=C\C/C=C\C/C=C\CCCCCCC(N)=O | 1.39% | – |
| CC(C)C(=O)Nc1ccc(C(=O)NNC(=O)c2cccs2)cc1 | 4.21% | – |
| O=C(CCN1C(=O)c2ccccc2C1=O)Nc1cccc(F)c1 | 6.38% | – |
| COc1ccc(C(=O)NC(=S)NNC(=O)c2c(-c3ccccc3)noc2C)cc1 | -11.2% | – |
| CC1CCCC(C)N1/N=C/c1ccccc1OC(F)F (stereo not given) | -0.166% | – |
| CC1COc2ccccc2N1C(=O)c1cccnc1Cl (stereo not given) | -3.66% | – |
| O=C(N/N=C/c1ccc([N+](=O)[O-])cc1)C(=O)N1CCCC1 | -13.2% | – |
| O=C(NCc1ccccc1Cl)C1CCN(S(=O)(=O)N2CCOCC2)CC1 | -1.99% | – |
| COc1cccc(OC)c1C(=O)Nc1nnc(C(C)C)s1 | – | 7.08 µM (active) |
| O=S1(=O)CCN2C(=N1)SC1=C2CCN(Cc2ccccc2)C1 | 13.5% | – |

| SMILES | activity, negative = inhibition | Potency |
| --- | --- | --- |
| O=c1cc(O)c(-c2cccc(C(F)(F)F)c2)c(Cl)[nH]1 | 4.13% | – |
| CCn1c(-c2cccnc2Cl)nc2cc(C)c(C)cc21 | -3.53% | – |
| CC(Sc1nc2c([nH]c3ccccc32)c(=O)n1C)c1ccccc1 (stereo not given) | -5.21% | – |
| CCCCNC(=O)c1ccccc1NC(=O)c1ccccc1N(C)S(C)(=O)=O | – | 22.4 µM (active) |
| CC(=O)Nc1ccc(NC(=O)C(C)n2c3ccccc3c3nc(=O)cc(C)n32)cc1 (stereo not given) | 2.7% | – |
| CCOC(=O)CNC(=O)CSc1nnnn1-c1cc(C)ccc1C | – | 7.08 µM (active) |
| CCO[C@H]1OC(C(=O)N2CCCCCCC2)=C[C@@H](c2ccc(C(F)(F)F)cc2)[C@@H]1CCCO | 2.63% | – |
| CCOc1ccc(NC(=O)CSc2nc3c(c(=O)n2-c2ccccc2OC)SCC3)cc1 | – | 17.8 µM (active) |
| O=C(NC(=S)Nc1cccc2c(O)cccc12)c1cccc(Br)c1 | – | 3.16 µM (active) |
| CCOC(=O)c1ccccc1C(=O)N1CCOCCOCCOCC1 | 9.52% | – |
| CCC(C)(C)NC(=O)CN(C(=O)CCC(=O)Nc1cc(C)ccn1)c1ccc2c(c1)OCCO2 | 2.32% | – |
| CCO[C@H]1OC(C(=O)NCc2ccccc2)=C[C@@H](c2coc3ccccc3c2=O)[C@@H]1CCCO | -0.194% | – |
| O=C1CC(c2ccccc2)C(=O)N1c1cccc(O)c1 (stereo not given) | 4.81% | – |
| COc1cc(-c2nn3c(-c4cccc(C)c4)nnc3s2)cc(OC)c1OC | 6.41% | – |
| OCCCC1CCCCN1Cc1nc(Cc2ccccc2Cl)no1 (stereo not given) | 4.73% | – |
| COc1cccc(-n2c(Cc3cc(=O)[nH]c(=O)[nH]3)nnc2SCC(=O)Nc2ccccc2)c1 | -2.15% | – |
| Cc1ccc(S(=O)(=O)/N=S(\C)C(C)C)cc1 (stereo not given) | 13.2% | – |
| O=C1N/C(=C/c2cccs2)C(=O)N1Cc1ccc(F)cc1 | 12.7% | – |
| Cc1nn(CCOc2ccc(Br)cc2)c(C)c1[N+](=O)[O-] | 7.31% | – |
| COc1ccc(NC(=O)CSc2nc(C)cs2)cc1 | 3.7% | – |
| COc1ccc(N2CC(C)Cn3c2nc2c3c(=O)n(Cc3ccccc3F)c(=O)n2C)c(OC)c1 (stereo not given) | – | 17.8 µM (active) |
| CCOC(=O)N1CCC(NC(=O)C(NS(=O)(=O)c2ccc3c(c2)CCN3C(=O)CC)C(C)C)CC1 (stereo not given) | -1.13% | – |

| SMILES | activity, negative = inhibition | Potency |
| --- | --- | --- |
| COc1ccc(CN(C)Cc2nc3cc(OC)c(OC)cc3c(=O)[nH]2)c(OC)c1 | 6.82% | – |
| Cc1ccc(NC(=O)c2ccc(Oc3ncccn3)cc2)cc1 | 4.07% | – |
| CCCCCc1nnc(NC(=O)c2ccc(=O)n(C)n2)s1 | -0.796% | – |
| CCCCOC(=O)c1ccc(N2C(=O)CC(N3CCN(C/C=C/c4ccccc4)CC3)C2=O)cc1 (stereo not given) | – | 12.6 µM (active) |
| Cc1cccc(-n2c(N)c(C(=O)N3CCN(C)CC3)sc2=S)c1 | – | 22.4 µM (active) |
| CCc1ccc2c(c1)C1(NN=C(c3ccccc3)S1)C(=O)N2 (stereo not given) | – | 28.2 µM (active) |
| Cc1ccc(COc2ccc(/C=N/NC(=O)CN3CCCCC3)cc2)cc1 | 8.06% | – |
| Cc1ccc(S(=O)(=O)NCCc2nnc3ccc(SCc4cccnc4)nn23)cc1 | -5.59% | – |
| CC(C)OC(=O)CN1C(=O)C(=O)c2ccccc21 | – | 0.0631 µM (active) |
| N=C1C(c2nc3ccccc3s2)=C(O)CN1NC(=O)c1ccc([N+](=O)[O-])cc1 | – | 1.78 µM (active) |
| O=C1CCC/C(=N\NC(=O)NC2CCCCC2)C1 | 2.09% | – |
| CCOC(=O)c1sc(NC(=O)CSc2ncccn2)c(C#N)c1C | – | 28.2 µM (active) |
| CCc1ccc2ncc(C(=O)c3ccccc3)c(N3CCOCC3)c2c1 | – | 4.47 µM (active) |
| O=C(N/N=C/C=C/c1ccco1)c1cccs1 | – | 2 µM (active) |
| CC(O)C(NS(=O)(=O)c1ccc(Cl)cc1)C(=O)OCc1cc([N+](=O)[O-])cc2c1OCOC2 (stereo not given) | 1.81% | – |
| CCOC(=O)/C(C#N)=C\c1c(C)cc(C)c(COC(C)=O)c1C | 1.88% | – |
| O=C(c1ccco1)N1CCC[C@@]2(CCN(Cc3nccs3)C2)C1 | – | 25.1 µM (active) |
| O=C(C(=O)N1CCc2ccccc2C1)N1CCc2ccccc2C1 | 8.43% | – |
| COc1cc(SC)ccc1C(=O)Nc1nc(C)cs1 | 7.61% | – |
| CCOc1c2ccc(C(=O)NCc3ccc(OC(F)(F)F)cc3)cc2nn1C | – | 3.16 µM (active) |
| COc1ccc(-n2nnnc2SCC(=O)Nc2ccccc2)cc1 | 3.98% | – |
| CC(=O)Nc1cccc(-c2nc3ccccc3s2)c1C | -0.337% | – |

| SMILES | activity, negative = inhibition | Potency |
| --- | --- | --- |
| CC(C)N(C)C(=O)CCc1nnc(CCc2c[nH]c3ccccc23)o1 | 4.17% | – |
| CCn1c(SCC(=O)NCC2CCCO2)nc2cc(S(=O)(=O)N3CCCCC3)ccc21 (stereo not given) | -10.7% | – |
| C=CCn1c(COc2ccccc2)nnc1SCC(=O)NCC(=O)OCC | 8.67% | – |
| Cc1cc(C)cc(NC(=O)COC(=O)c2cc(C)oc2C)c1 | 4.92% | – |
| Cn1c(=O)c2c(nc(N/N=C/c3cccs3)n2Cc2ccc(Br)cc2)n(C)c1=O | -4.65% | – |
| CCNS(=O)(=O)c1ccc(NC(=O)Nc2cccc(OC)c2)cc1 | -8.67% | – |
| Cc1ccc(C(=O)OC(C)CN2CCOCC2)cc1 (stereo not given) | 0.589% | – |
| COc1ccc2c(c1)c(=O)c(C(=O)c1ccc(Cl)cc1)cn2CC(=O)Nc1ccc(F)cc1 | -1.25% | – |
| Cc1ccc(-c2cccc([C@H]3[C@@H]4C=CC[C@@H](C)[C@@H]4C(=O)N3Cc3ccccc3)c2)cc1 | 7.38% | – |
| Cc1ccc(NC(=O)C(=O)NCc2ccco2)c(C)c1 | -18% | – |
| Cc1c(S(=O)(=O)O)ccc(N=Nc2c(O)c(C(=O)O)cc3ccccc23)c1Cl | – | 3.55 µM (active) |
| Cc1c(NC(=O)Nc2ccccc2)cccc1[N+](=O)[O-] | -4.7% | – |
| Cc1ccc(NS(=O)(=O)c2c(C)[nH]c(=O)[nH]c2=O)cc1C | -15% | – |
| CCOc1ccc(N2CC(C(=O)NCCN3C(=O)S/C(=C\c4cccnc4)C3=O)CC2=O)cc1 (stereo not given) | -7.75% | – |
| COc1ccc(NC(=S)NCC2CCN(c3ccc(OC)cc3)C2)cc1 (stereo not given) | – | 35.5 µM (active) |
| COc1cc(CNc2ncn[nH]2)ccc1OCc1ccccc1C | -2.52% | – |
| CCOC(=O)c1ccccc1NC(=S)N1CCC(C(N)=O)CC1 | -8.79% | – |
| Cc1c(CCOC(=O)c2cc([N+](=O)[O-])ccc2Cl)sc[n+]1CCCCS(=O)(=O)[O-] | -8.66% | – |
| COc1ccc(CN2C(=O)CC(Cc3ccc(C)cc3)C2=O)cc1OC (stereo not given) | -6.24% | – |
| Cn1c(=O)n(Cc2ccco2)c(=N)c2c3c(sc21)CCCC3 | -0.0363% | – |
| CC1CCN(c2ccc(S(=O)(=O)Nc3cc(C(=O)O)cc(C(=O)O)c3)cc2[N+](=O)[O-])CC1 | 5.01% | – |
| CCN1C(=O)N[C@@H](CCc2ccccc2)C(C(=O)OC)=C1C | 5.7% [at 13.5 µM] | – |

| SMILES | activity, negative = inhibition | Potency |
| --- | --- | --- |
| O=C(CC(=O)N/N=C\c1ccc(F)cc1)NCCc1ccccc1 | – | inactive |
| COc1ccc(-c2csc(NC(=O)CCCc3cccs3)n2)cc1 | -6.08% | – |
| C=CCn1c(SCc2csc(C)n2)nc2scc(-c3ccc(C)o3)c2c1=O | – | 22.4 µM (active) |
| Cc1cc(C(=O)NNS(=O)(=O)c2ccccc2C(F)(F)F)nn1C(C)(C)C | -6.99% | – |
| CCOc1ccc(NC(=O)NNC(=O)c2ccc(Cl)cc2Cl)cc1 | 3.26% | – |
| O=C(Nc1ccc2c(c1)OCO2)c1ccc(N2C(=O)c3ccccc3C2=O)cc1 | -14.5% | – |
| CCCCn1c(N)c(N2CCOCC2)c(=O)n(CC(=O)NCCc2ccccc2)c1=O | 8.85% | – |
| CSc1nc(O)c(Cc2ccccc2)c(=O)[nH]1 | -0.847% | – |
| CCOCCc1c(O)nc(SCC(=O)NCc2ccco2)[nH]c1=O | 1.06% | – |
| CCOC(=O)c1c(C)nn(-c2ncccc2NC(=O)CCC(=O)O)c1C | 5.83% | – |
| CC(C)(C)c1ccc(/C=C/C(=O)NC2CCS(=O)(=O)C2)cc1 (stereo not given) | -11.6% | – |
| COc1ccc(/C(O)=C2/C(=O)C(=O)N(CC3CCCO3)C2c2ccc(OC)c(OC)c2)cc1 (stereo not given) | 0.686% | – |
| O=C(C1CC1)N1N=C2CCCCC2C1(O)C(F)(F)F (stereo not given) | 4.47% | – |
| CC(C)(C)c1cc(C(=O)N/N=C/c2ccc([N+](=O)[O-])s2)n[nH]1 | 3.41% | – |
| COc1ccc(C(=O)NC(Cc2ccc(OC(=O)c3ccc(OC)cc3)cc2)C(=O)O)cc1 (stereo not given) | -7.25% | – |
| CCN1CCN(C(=O)c2ccc(CN(c3ccc(C)c(C)c3)S(C)(=O)=O)cc2)CC1 | -0.172% | – |
| COc1cc(OC)nc(N/N=C(\c2ccccc2)c2ccncc2)n1 | -13.5% | – |
| Cc1cc(C(=O)N/N=C/c2ccccc2[N+](=O)[O-])c(C)o1 | -5.15% | – |
| O=C(COc1ccc(/C=N/NS(=O)(=O)c2ccccc2)cc1)NCCc1ccccc1 | – | 12.6 µM (active) |
| O=C(NCc1ccco1)c1ccc(Cn2c(=O)c3sccc3n(Cc3ccc(F)cc3)c2=O)cc1 | 7.09% | – |
| CCOC(=O)C1CCN(C(=O)C2(NC(=O)Nc3cccc(F)c3)CCCCC2)CC1 | 4.32% | – |
| Cc1cc(C)n(Cc2cnc(N3CCOCC3)s2)n1 | 1.49% | – |
